The nature of experiment [1]: qHTS for Inhibitors of ATXN expression: Validation (AID 588378; active means well fitted curve in the direction sought with a large enough effect; an effect the other way counts as inactive or inconclusive; further: series mostly up to about 57 µM; on the % scale 0 is the no-effect control and ±100 the full control effect; nearly all actives have a fitted effect of over 75% in size). In outline:
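After a 2 h attachment and 24 h compound incubation, HEK293-ATXN2-FFLuc wells are read for fluorescence at 405 nm excitation/525 nm emission as a viability measure, then for Bright-Glo luminescence reflecting ATXN2 expression.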
For orientation: qHTS replaces the single test concentration by a dilution series.

Experiment [2] has as its target Estrogen receptor (Homo sapiens) (UniProt P03372). The experiment is described as follows: qHTS assay for small molecule antagonists of estrogen receptor alpha signaling (AID 588513; active means well fitted curve in the direction sought with a large enough effect in the signal ratio, with a control signal flat, not every such curve was filed as active; the % refers to the signal ratio; further: on the % scale 0 is the no-effect control and ±100 the full control effect). In outline:
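Antagonist-mode qHTS in ER-alpha-UAS-bla HEK 293 cells: compound titration, 0.5nM estradiol for 18 h, CCF4 fluorescence, Hill-derived IC50.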

Experiment [3] addresses Androgen receptor (Homo sapiens) (UniProt P10275). The experiment is described as follows: qHTS assay for small molecule agonists of androgen receptor signaling (AID 588515; active means well fitted curve in the direction sought with a large enough effect in the signal ratio, with a control signal flat; the % refers to the signal ratio; further: on the % scale 0 is the no-effect control and ±100 the full control effect). To be noted: AR-UAS-bla HEK293, beta-lactamase ratio, agonist 16 h; stronger effect = higher value. In outline: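 Stimulation of an AR-responsive β-lactamase reporter in GripTite HEK293 cells was measured after 16 h compound exposure at 37 °C, via CCF4 fluorescence after 2 h RT. EC50 from Hill fits, normalized to R1881 at 30 nM.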

The target is the same in experiment [4]. The experiment is described as follows: qHTS assay for small molecule antagonists of androgen receptor signaling (AID 588516; active means well fitted curve in the direction sought with a large enough effect in the signal ratio, with a control signal flat, not every such curve was filed as active; the % refers to the signal ratio; further: on the % scale 0 is the no-effect control and ±100 the full control effect). In outline: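 Compounds tested in titration against 10 nM R1881 in AR-responsive bla reporter HEK 293 cells; CCF4 fluorescence (460/530 nm) after 16 h exposure gave IC50 and efficacy.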
Experiment [5] concerns the target Glucocorticoid receptor (Homo sapiens) (UniProt P04150). Nature of the experiment: qHTS assay for small molecule agonists of glucocorticoid receptor signaling (AID 588532; active means well fitted curve in the direction sought with a large enough effect in the signal ratio, with a control signal flat; the % refers to the signal ratio;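 further: 100% = dexamethasone at 0.1 µM and 0% = DMSO only wells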). The following applies: HeLa MMTV-bla, beta-lactamase ratio, agonist, 18 h; stronger effect = higher value; percent of dexamethasone control, DMSO zero. In outline:
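Cells were plated and rested 3-5 h at 37 C, compounds were added in titration and incubated 18 h, then CCF4 substrate was loaded for 2 h at RT before reading blue/green fluorescence. EC50 came from Hill-equation fitting.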

For experiment [6] the target is unchanged. The experiment is described as follows: qHTS assay for small molecule antagonists of glucocorticoid receptor signaling (AID 588533; active means well fitted inhibition curve with a large enough effect in the signal ratio, with a control signal flat, not every such curve was filed as active; the % refers to the signal ratio; further: potency means the concentration at half of the fitted maximal effect). In outline: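 Antagonist-mode qHTS: compound titrations added to GRE-bla HeLa cells, then dexamethasone 2 nM final; 18 h, 37 C. CCF4 FRET fluorescence normalized to dexamethasone and DMSO; IC50 from Hill fit.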
A short description of experiment [7]: qHTS assay for small molecule antagonists of peroxisome proliferator-activated receptor delta signaling (AID 588535; active means well fitted inhibition curve with a large enough effect in the signal ratio, with a control signal flat, not every such curve was filed as active; the % refers to the signal ratio;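 on max response: cells co-treated with a PPAR-delta agonist as stimulator during compound exposure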). To be noted: HEK293T PPARd-UAS-bla, beta-lactamase FRET ratio, 18 h; 460 nm channel. In outline: (§1)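 Fluorescence from CCF4-loaded GeneBLAzer PPAR-delta-UAS-bla HEK293T cells (2 hrs RT loading) quantified reporter inhibition after an 18 hr, 37 C compound exposure across a titration.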

For experiment [8], the target named is Peroxisome proliferator-activated receptor delta (Homo sapiens) (UniProt Q03181). Described as above. The essentials:
as §1

The target in experiment [9] is Peroxisome proliferator-activated receptor gamma (Homo sapiens) (UniProt P37231). Nature of the experiment: qHTS assay for small molecule antagonists of peroxisome proliferator-activated receptor gamma signaling (AID 588537; active means well fitted inhibition curve with a large enough effect in the signal ratio, with a control signal flat, not every such curve was filed as active; the % refers to the signal ratio; further: potency means the concentration at half of the fitted maximal effect). In outline: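 Fluorescence at 460 and 530 nm (405 nm excitation) reported beta-lactamase cleavage of CCF4 after 2 h room-temperature loading. HEK293 reporter cells in 1% charcoal/dextran-treated FBS had received compound and rosiglitazone for 16 h.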

Experiment [10] addresses Vitamin D3 receptor (Homo sapiens) (UniProt P11473). The experiment is described as follows: qHTS assay for small molecule antagonists of vitamin D receptor signaling (AID 588541).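 Further: receptor activated by calcitriol during compound treatment; series mostly up to about 77 µM; on the % scale 0 is the no-effect control and ±100 the full control effect.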 In outline: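 VDR-UAS-bla HEK293T cells in 2% charcoal-stripped FBS were stimulated with 1-alpha,25-dihydroxyvitamin D3 (3 nM final) plus compound for 16 h at 37 C. The beta-lactamase CCF4 readout was normalized to 50 nM agonist and DMSO, and Hill fits gave IC50.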

Experiment [11] has the same target. Nature of the experiment: qHTS assay for small molecule agonists of vitamin D receptor signaling (AID 588543).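 Further: 0% = DMSO basal and 100% = reference agonist control.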 In outline:
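Measured: β-lactamase reporter activity (CCF4, 405 nm excitation, 460/530 nm emission) in HEK293T VDR-UAS-bla cells after 16 h compound exposure at 37 °C. Normalization against 50 nM 1α,25-dihydroxyvitamin D3 and DMSO; Hill-fit EC50.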

Experiment [12] deals with Thyroid hormone receptor beta (Homo sapiens) (UniProt P10828). The experiment is described as follows: qHTS assay for small molecule agonists of thyroid hormone receptor beta signaling (AID 588545). In outline:
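In this cell-based screen, titrated compounds act on HEK 293 cells held in medium with 2% charcoal/dextran FBS, NEAA and pyruvate for 18 hrs at 37 C. Responses are expressed relative to T3 (10 nM) as 100% and basal DMSO as 0%.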

The nature of experiment [13]: qHTS assay for small molecule antagonists of retinoid X receptor alpha signaling (AID 588546; active means well fitted inhibition curve with a large enough effect in the signal ratio, with a control signal flat, not every such curve was filed as active; the % refers to the signal ratio; further: potency means the concentration at half of the fitted maximal effect). To be noted: HEK293T RXRa-UAS-bla, beta-lactamase ratio, antagonist mode; measured here: W530 green channel, cytotoxicity proxy. The essentials: (§2)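 Beta-lactamase reporter inhibition, read as CCF4 fluorescence ratio (ex 405, em 460/530 nm) after 2 h at RT. HEK293T UAS-bla cells, 2500/well, were stimulated with 9-cis-RA at 500 or 100 nM final alongside test compound for 18 h at 37 C.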

The target of experiment [14] is Retinoic acid receptor RXR-alpha (Homo sapiens) (UniProt P19793). Described as above. To be noted: HEK293T RXRa-UAS-bla, beta-lactamase ratio, antagonist mode. The essentials:
as §2

The target of experiment [15] is DNA dC->dU-editing enzyme APOBEC-3G (Homo sapiens) (UniProt Q9HC16). The experiment is described as follows: qHTS for inhibitors of Vif-A3G interactions: Validation (AID 588379; active means well fitted curve in the direction sought with a large enough effect; an effect the other way counts as inactive or inconclusive; further: 0% is about no effect). The essentials:
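Yellow fluorescence (Ex 488, Em 500-530) of Vif-coexpressing HeLa A3G-eYFP cells, scanned by Acumen cytometer, reports blocked A3G degradation. Cells plated at 700/well overnight at 37 deg C before compound addition, then a further overnight compound incubation at 37 deg C.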

Experiment [16] deals with Bile acid receptor (Homo sapiens) (UniProt Q96RI1). Nature of the experiment: qHTS assay for small molecule antagonists of farnesoid X receptor signaling (AID 588526). Further: potency means the concentration at half of the fitted maximal effect. In outline: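 Antagonist mode: titrated compounds tested against chenodeoxycholic acid stimulation (normalized to 50 uM CDCA and DMSO) in GeneBLAzer HEK293T cells for 16 h. Beta-lactamase read by CCF4 fluorescence; IC50 from Hill fits.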

Experiment [17] concerns the target Estrogen receptor (Homo sapiens) (UniProt P03372). Nature of the experiment: qHTS assay for small molecule agonists of estrogen receptor alpha signaling (AID 588514).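 Further: 0% = vehicle only and 100% = reference agonist; nearly all actives have a fitted effect of over 70% in size.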 In outline:
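Efficacy is expressed against 20 nM 17-beta-estradiol (100%) and DMSO basal (0%); EC50 from Hill equation. Assay: beta-lactamase reporter in ER-alpha-UAS-bla HEK 293 cells, 18 h compound incubation, CCF4 detection.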

Experiment [18] has as its target Peroxisome proliferator-activated receptor gamma (Homo sapiens) (UniProt P37231). The experiment is described as follows: qHTS assay for small molecule agonists of peroxisome proliferator-activated receptor gamma signaling (AID 588536; active means well fitted curve in the direction sought with a large enough effect in the signal ratio, with a control signal flat, not every such curve was filed as active; the % refers to the signal ratio;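 further: 0% = DMSO basal wells and 100% = rosiglitazone at 2 µM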). In outline: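 Compound treatment: 16 h, 37 C, HEK293 GeneBLAzer cells. Detection: CCF4, 2 h RT. Values: Hill-fit EC50, efficacy as % of 2 uM rosiglitazone.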

A short description of experiment [19]: qHTS assay for small molecule agonists of retinoid X receptor alpha signaling (AID 588544).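 On activation: 0% = DMSO basal wells and 100% = reference agonist.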 The following applies: HEK293T RXRa-UAS-bla, beta-lactamase reporter, 18 h; 530 nm emission.
In experiment [20] the target is Retinoic acid receptor RXR-alpha (Homo sapiens) (UniProt P19793). The experiment is described as above.

Where “and” joins values, the source holds several entries; their conditions need not be identical. Identical values can stand only once. Results filed as inconclusive are left out. Calls of active or inactive are those of the source. Unless noted, the call rests on the fitted dose curve.

Chain of Bile acid receptor (Homo sapiens) (Q96RI1 whole entry, looked up): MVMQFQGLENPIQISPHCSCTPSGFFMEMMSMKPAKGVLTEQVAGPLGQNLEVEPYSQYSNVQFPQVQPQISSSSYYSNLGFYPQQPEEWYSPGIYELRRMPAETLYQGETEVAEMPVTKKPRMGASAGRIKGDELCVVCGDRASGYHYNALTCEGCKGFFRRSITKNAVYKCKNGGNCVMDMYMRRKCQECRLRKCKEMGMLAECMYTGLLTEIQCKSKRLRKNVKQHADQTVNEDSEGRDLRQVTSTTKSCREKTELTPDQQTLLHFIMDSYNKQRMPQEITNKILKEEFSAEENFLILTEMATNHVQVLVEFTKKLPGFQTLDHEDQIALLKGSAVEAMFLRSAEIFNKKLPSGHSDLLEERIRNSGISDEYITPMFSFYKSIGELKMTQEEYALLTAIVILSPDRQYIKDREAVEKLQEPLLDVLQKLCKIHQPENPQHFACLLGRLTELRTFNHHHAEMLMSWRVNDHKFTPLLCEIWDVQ
Chain of Retinoic acid receptor RXR-alpha (Homo sapiens) (P19793 whole entry, looked up): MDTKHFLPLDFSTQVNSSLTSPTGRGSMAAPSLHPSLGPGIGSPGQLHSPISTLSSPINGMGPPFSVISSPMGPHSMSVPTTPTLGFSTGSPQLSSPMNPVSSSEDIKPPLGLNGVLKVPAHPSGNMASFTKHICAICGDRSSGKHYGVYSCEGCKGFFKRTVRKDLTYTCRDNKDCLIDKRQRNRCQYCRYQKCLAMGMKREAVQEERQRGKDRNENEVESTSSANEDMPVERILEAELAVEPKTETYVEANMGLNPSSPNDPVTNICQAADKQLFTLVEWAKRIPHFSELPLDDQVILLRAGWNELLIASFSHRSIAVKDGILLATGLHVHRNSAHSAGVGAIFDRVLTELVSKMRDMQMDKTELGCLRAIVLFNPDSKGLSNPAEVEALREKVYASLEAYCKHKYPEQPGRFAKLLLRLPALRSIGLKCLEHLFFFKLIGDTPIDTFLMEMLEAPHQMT
Chain of Estrogen receptor (Homo sapiens) (P03372 whole entry, looked up): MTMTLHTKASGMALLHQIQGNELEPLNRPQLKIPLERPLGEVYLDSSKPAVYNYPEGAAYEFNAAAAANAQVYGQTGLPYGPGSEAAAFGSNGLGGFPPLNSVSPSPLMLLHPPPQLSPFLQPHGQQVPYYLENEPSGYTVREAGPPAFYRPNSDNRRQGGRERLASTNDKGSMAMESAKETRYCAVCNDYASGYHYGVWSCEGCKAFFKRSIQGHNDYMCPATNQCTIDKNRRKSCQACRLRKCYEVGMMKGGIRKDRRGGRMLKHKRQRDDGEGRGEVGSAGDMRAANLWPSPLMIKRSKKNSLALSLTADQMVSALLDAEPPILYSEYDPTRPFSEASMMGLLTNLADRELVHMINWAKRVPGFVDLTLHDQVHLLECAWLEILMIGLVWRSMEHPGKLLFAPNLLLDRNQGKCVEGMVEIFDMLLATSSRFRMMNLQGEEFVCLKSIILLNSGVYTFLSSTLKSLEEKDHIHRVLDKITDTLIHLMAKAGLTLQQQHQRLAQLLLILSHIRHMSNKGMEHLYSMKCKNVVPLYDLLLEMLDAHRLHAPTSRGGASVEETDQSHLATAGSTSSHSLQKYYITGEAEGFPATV
Chain of DNA dC->dU-editing enzyme APOBEC-3G (Homo sapiens) (Q9HC16 whole entry, looked up): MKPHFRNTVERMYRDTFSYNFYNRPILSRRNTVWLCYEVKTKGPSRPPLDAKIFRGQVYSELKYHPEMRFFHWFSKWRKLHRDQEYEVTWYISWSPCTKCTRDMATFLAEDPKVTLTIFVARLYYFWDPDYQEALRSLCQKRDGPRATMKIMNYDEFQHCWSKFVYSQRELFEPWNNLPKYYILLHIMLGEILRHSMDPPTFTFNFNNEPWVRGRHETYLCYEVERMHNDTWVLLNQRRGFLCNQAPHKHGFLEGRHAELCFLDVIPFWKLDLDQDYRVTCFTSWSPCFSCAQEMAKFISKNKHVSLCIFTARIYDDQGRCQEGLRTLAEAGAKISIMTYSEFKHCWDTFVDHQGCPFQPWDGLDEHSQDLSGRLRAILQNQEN
Chain of Peroxisome proliferator-activated receptor delta (Homo sapiens) (Q03181 whole entry, looked up): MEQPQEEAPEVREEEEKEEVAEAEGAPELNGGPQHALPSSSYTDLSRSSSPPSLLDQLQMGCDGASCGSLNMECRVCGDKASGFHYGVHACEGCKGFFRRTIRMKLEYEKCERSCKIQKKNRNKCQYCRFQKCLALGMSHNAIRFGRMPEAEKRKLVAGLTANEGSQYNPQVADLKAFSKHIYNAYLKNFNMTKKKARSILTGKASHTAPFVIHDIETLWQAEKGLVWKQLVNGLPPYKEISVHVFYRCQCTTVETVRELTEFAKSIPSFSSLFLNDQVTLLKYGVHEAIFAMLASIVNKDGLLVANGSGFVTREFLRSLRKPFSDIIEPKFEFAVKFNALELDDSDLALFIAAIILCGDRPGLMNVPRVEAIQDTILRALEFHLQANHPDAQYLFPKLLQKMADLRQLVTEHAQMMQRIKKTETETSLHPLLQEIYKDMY
Chain of Thyroid hormone receptor beta (Homo sapiens) (P10828 whole entry, looked up): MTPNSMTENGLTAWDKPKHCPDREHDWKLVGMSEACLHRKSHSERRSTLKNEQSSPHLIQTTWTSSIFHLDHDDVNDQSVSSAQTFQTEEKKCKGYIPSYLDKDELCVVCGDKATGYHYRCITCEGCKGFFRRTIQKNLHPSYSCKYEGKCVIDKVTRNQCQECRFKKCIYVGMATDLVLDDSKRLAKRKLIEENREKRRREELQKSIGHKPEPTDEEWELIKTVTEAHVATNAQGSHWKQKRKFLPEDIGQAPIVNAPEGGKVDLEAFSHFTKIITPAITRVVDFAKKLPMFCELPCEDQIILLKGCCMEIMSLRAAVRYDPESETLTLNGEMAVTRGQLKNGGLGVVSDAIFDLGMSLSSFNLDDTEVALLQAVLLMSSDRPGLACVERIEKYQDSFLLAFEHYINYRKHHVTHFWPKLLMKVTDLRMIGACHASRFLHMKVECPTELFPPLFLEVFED
Chain of Vitamin D3 receptor (Homo sapiens) (P11473 whole entry, looked up): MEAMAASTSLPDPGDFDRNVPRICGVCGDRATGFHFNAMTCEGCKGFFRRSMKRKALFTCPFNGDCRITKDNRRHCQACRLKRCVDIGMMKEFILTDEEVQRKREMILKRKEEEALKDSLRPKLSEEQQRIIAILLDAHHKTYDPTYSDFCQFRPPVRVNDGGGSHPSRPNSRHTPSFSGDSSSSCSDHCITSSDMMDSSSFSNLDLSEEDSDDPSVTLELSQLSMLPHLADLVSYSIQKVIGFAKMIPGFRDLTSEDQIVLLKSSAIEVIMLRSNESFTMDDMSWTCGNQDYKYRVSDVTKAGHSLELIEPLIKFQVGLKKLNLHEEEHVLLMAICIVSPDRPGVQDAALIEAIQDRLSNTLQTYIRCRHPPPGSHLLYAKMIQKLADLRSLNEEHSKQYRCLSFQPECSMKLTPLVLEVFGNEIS
Chain of Glucocorticoid receptor (Homo sapiens) (P04150 whole entry, looked up): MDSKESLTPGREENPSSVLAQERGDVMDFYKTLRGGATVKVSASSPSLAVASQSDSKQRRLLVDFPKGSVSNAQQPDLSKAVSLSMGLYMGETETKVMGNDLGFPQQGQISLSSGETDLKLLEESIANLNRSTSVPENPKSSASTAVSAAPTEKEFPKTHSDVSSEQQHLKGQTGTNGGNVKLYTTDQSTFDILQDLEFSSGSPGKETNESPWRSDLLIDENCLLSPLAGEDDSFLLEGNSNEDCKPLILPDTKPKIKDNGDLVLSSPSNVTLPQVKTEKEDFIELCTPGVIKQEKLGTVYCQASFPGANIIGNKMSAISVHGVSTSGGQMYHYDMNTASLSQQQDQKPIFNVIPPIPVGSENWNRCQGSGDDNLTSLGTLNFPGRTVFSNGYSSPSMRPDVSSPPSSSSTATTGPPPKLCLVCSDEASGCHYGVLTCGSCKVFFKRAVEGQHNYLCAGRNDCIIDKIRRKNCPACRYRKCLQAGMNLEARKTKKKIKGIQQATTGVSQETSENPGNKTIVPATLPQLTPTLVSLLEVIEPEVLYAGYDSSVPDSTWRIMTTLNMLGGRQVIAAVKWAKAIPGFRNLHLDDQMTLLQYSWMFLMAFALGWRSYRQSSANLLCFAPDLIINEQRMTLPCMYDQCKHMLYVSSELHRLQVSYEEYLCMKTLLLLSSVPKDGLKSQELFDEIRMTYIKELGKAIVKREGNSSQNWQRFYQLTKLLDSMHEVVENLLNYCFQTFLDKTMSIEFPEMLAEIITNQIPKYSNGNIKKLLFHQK
Chain of Peroxisome proliferator-activated receptor gamma (Homo sapiens) (P37231 whole entry, looked up): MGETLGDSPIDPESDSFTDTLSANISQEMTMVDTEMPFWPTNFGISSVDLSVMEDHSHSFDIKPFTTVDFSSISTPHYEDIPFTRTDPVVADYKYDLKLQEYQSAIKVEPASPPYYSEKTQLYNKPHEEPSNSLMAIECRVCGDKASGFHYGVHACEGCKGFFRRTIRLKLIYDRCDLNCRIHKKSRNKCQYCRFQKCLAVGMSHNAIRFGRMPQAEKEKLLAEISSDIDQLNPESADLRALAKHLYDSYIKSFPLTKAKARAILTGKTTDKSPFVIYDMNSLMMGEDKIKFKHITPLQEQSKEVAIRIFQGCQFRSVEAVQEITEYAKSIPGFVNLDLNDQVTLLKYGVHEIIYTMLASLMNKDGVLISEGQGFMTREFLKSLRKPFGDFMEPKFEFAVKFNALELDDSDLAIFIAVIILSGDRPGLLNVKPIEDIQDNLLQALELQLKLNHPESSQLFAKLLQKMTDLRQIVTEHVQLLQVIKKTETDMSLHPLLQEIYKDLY

In the case of `CC(C)(Oc1ccc(C2CC2(Cl)Cl)cc1)C(=O)O` (centres undefined), the Potency entry in [1], in experiment [6] and in [9] was “inactive” each time. Also, the outcome in experiment [2], in experiment [4], in experiment [8], in [10], in experiment [11] and in experiment [12] was inactive. For the same compound, the activation in experiment [3] is -8.82% (inactive); in [5], -2.49% (inactive). The figures for the max response in [7], in experiment [13] and in experiment [14] were -19.7%, 3.34% and -27.6% (inactive), respectively.

On to `O=C(c1ccc(OCCN2CCCCC2)cc1)c1c(-c2ccc(O)cc2)sc2cc(O)ccc12`, for which the results for the Potency in experiment [6], in [9] and in experiment [14] were 39.8 µM (active), 39.8 µM (active) and 25.1 µM (active), respectively. Besides, the call in [11] was inactive. Moreover, the max response in experiment [13] was -24.2%.

Regarding `COc1cc2nc(N3CCN(C(=O)c4ccco4)CC3)nc(N)c2cc1OC`, the compound was called inactive in [15].

With `CN1CCC(=C2c3ccccc3C=Cc3ccccc32)CC1`, the result in experiment [15] was inactive.

For the compound `O=c1c(-c2ccc(O)cc2)coc2cc(O)cc(O)c12`, in [1], the Potency entry was “inactive”. The Potency is 25.1 µM (active) in experiment [16] and 35.5 µM (active) in experiment [14]. The activation in experiment [5] is -14.7% (inactive) and -3.51% (inactive). Moreover, the result in experiment [10], in experiment [11] and in experiment [12] was inactive. For the same compound, the max response in [13] turned out to be 18.6%.

In the case of `Cc1cc(C(C)(C)C)c(O)c(C)c1CC1=NCCN1`, in experiment [15], the call was inactive.

As for `COc1ccc(CCN(C)CCCC(C#N)(c2ccc(OC)c(OC)c2)C(C)C)cc1OC` (centres undefined), in experiment [15], the call was inactive.

`Nc1c2c(nc3ccccc13)CCCC2`: the compound was called inactive in experiment [15], in [2], in experiment [17], in experiment [18] and in [12]. In addition, the results for the max response in experiment [13] and in experiment [14] were 12.8% and -6.99% (inactive), respectively.

Take `CN(C)C(=O)C(CCN1CCC(O)(c2ccc(Cl)cc2)CC1)(c1ccccc1)c1ccccc1`: in experiment [15], the call was inactive.

Consider `N[C@@H](Cc1c[nH]c2ccc(O)cc12)C(=O)O`, for which the Potency result in [1] and in experiment [9] was “inactive” throughout. Further, the call in experiment [2], in experiment [17], in [8], in [18], in [10] and in [11] was inactive. Also, in [20], the compound was classed as inactive. Further, the activation in experiment [5] is -7.97% (inactive). For the same compound, the max response in experiment [7] is 3.83%; in experiment [19] it was -7.77%; in experiment [13], 1.87%; in experiment [14], 3.1% (inactive).

In the case of `Cc1ccc(-c2cc(C(F)(F)F)nn2-c2ccc(S(N)(=O)=O)cc2)cc1`, the compound was classed as inactive in experiment [2].

Take `CC#C[C@]1(O)CC[C@H]2[C@@H]3CCC4=CC(=O)CCC4=C3[C@@H](c3ccc(N(C)C)cc3)C[C@@]21C`: in [5], the activation was -13.5% (inactive). The outcome in [12] was inactive.

As for `CC(C)C(=O)Nc1ccc([N+](=O)[O-])c(C(F)(F)F)c1`, the call in [2], in experiment [18] and in experiment [12] was inactive. For the same compound, the Potency result in experiment [16] and in [9] was “inactive” in each case. Besides, the max response in experiment [13] was 2.09% and 2.52%; in experiment [14], -17.5% (inactive) and 1.97% (inactive).

In the case of `CCOC(=O)C(C)(C)Oc1ccc(Cl)cc1`, the Potency entry in [1], in [16], in experiment [6] and in experiment [9] was “inactive” each time. The compound was called inactive in experiment [2], in experiment [8], in [18], in [10], in experiment [11] and in [20]. For the same compound, the call in experiment [12] was inactive. The activation in [5] is -5.3% (inactive). Also, the max response in experiment [7] was -15.2%; in experiment [19] it was -9.24%; in experiment [13], -5.41%; in experiment [14] it was 3.43% (inactive).
